According to PubChem BioAssay (NCATS):
Records with an inconclusive call do not appear. Active and inactive are the calls of the source. Calls come from the whole dose curve; as a rule, active = well fitted cell-killing curve with a large enough effect; inconclusive = small, poorly fitted or top-dose-only effect, or effect the other way; inactive = flat fitted curve, though single readings scatter.

Tests used:
Assay in all cases: Primary qHTS to identify gynecologic anti-cancer compounds using libraries of approved drugs and bioactive compounds (AID 1345084); note: nearly all actives have a fitted effect of over 55% in size
Conditions in all cases: Gynecologic cancer cell panel viability, ATPlite luminescence, 48 h; series mostly up to 57.5 µM
[1] = system: JEG-3
In short: (§1)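 Five-point cytotoxicity, 48 h drug exposure at 37 C, 5% CO2, on cells seeded 16 h beforehand. ATP content read by ATPlite luminescence.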

[2] = system: OV90
In short: as §1

[3] = system: PA-1
In short: as §1

[4] = system: SKOV3
In short: as §1

[5] = system: Tov-21-G
In short: as §1

[6] = system: Tov112D
In short: as §1
% is set by controls: 0 for no effect and ±100 for the full control effect.

CC1(C)CCCC2(C)C1CC=C1C(=O)OC(O)C12O (stereo not given)
inactive: Potency [1] | Potency [2] | Potency [3] | Potency [4] | Potency [5] | Potency [6]

CC(C)C(N)C(=O)OCCOCn1cnc2c(=O)[nH]c(N)nc21 (stereo not given)
inactive: Potency [1] | Potency [2] | Potency [3] | Potency [4] | Potency [5] | Potency [6]

O=C(O)COCCN1CCN([C@H](c2ccccc2)c2ccc(Cl)cc2)CC1
inactive: Potency [1] | Potency [2] | Potency [3] | Potency [4] | Potency [5] | Potency [6]

CC(=O)OC[C@]12[C@H](OC(C)=O)C(=O)[C@@H]3[C@@H](OC(C)=O)[C@@]14O[C@@]3(C)COC(=O)c1cccnc1[C@@H](C)[C@H](C)C(=O)O[C@@H]([C@H](O)[C@@H]2OC(C)=O)[C@]4(C)O
inactive: Potency [1] | Potency [2] | Potency [3] | Potency [4] | Potency [5] | Potency [6]

O=C(O[C@H]1[C@@H]2C=CO[C@@H](O[C@@H]3O[C@H](CO)[C@@H](O)[C@H](O)[C@H]3O)[C@@H]2[C@@]2(CO)O[C@@H]12)c1ccccc1
inactive: Potency [1] | Potency [2] | Potency [3] | Potency [4] | Potency [5] | Potency [6]

CC(O)/C=C/C1(O)C(C)C(O[C@@H]2O[C@H](CO)[C@@H](O)[C@H](O)[C@H]2O)C(O)CC1(C)C (stereo not given in full)
inactive: Potency [1] | Potency [2] | Potency [3] | Potency [4] | Potency [5] | Potency [6]

CC(C)C1=CC2C(CC[C@]2(C)O)[C@](C)(O)CC1 (stereo not given in full)
inactive: Potency [1] | Potency [2] | Potency [3] | Potency [4] | Potency [5] | Potency [6]

COc1ccc([C@@]2(O)c3c(ccc4c3OC(C)(CCC=C(C)C)C=C4)NC(=O)[C@@H]2OC)cc1 (stereo not given in full)
inactive: Potency [1] | Potency [2] | Potency [3] | Potency [4] | Potency [5] | Potency [6]

C[C@@H]1O[C@@H](O[C@H]2[C@H](O[C@H]3[C@H](O[C@H]4CC[C@@]5(C)C(CC[C@]6(C)C5CC=C5[C@@H]7CC(C)(C)C[C@@H](O)[C@]7(C)CC[C@]56C)[C@@]4(C)CO)O[C@H](C(=O)O)[C@@H](O)[C@@H]3O)OC[C@H](O)[C@@H]2O)[C@H](O)[C@H](O)[C@H]1O (stereo not given in full)
inactive: activity change, negative = cytotoxicity [1] -0.873% [at 11.6 µM] | activity change, negative = cytotoxicity [2] -3.06% [at 11.6 µM] | activity change, negative = cytotoxicity [3] -1.53% [at 11.6 µM] | activity change, negative = cytotoxicity [4] -7.2% [at 11.6 µM] | activity change, negative = cytotoxicity [5] -1.97% [at 11.6 µM] | activity change, negative = cytotoxicity [6] -12.3% [at 11.6 µM]

C=C1CCC2C(C)(C)C(O)CCC2(C)C1CCC(C)CCO (stereo not given)
inactive: Potency [1] | Potency [2] | Potency [3] | Potency [4] | Potency [5] | Potency [6]

COc1ccc([C@H]2CNC(=O)C2)cc1OC1CCCC1
inactive: Potency [1] | Potency [2] | Potency [3] | Potency [4] | Potency [5] | Potency [6]

CC1(C)CCCC2(C)C(CO)C(CO)=CCC12 (stereo not given)
inactive: Potency [1] | Potency [2] | Potency [3] | Potency [4] | Potency [5] | Potency [6]

C=C[C@H]1C(O[C@@H]2O[C@H](CO)[C@@H](O)[C@H](O)[C@H]2O)OC=C2C(=O)N3CCc4c([nH]c5ccccc45)C3CC21 (stereo not given in full)
inactive: Potency [1] | Potency [2] | Potency [3] | Potency [4] | Potency [5] | Potency [6]

CC(C)(C)NC(=O)[C@@H](c1cccnc1)N(C(=O)c1ccco1)c1ccc(C(C)(C)C)cc1
inactive: Potency [1] | Potency [2] | Potency [3] | Potency [4] | Potency [5] | Potency [6]

CC(C)(C)c1ccc(S(=O)(=O)Nc2ccc(Cl)cc2C(=O)c2cc[n+]([O-])cc2)cc1
inactive: Potency [1] | Potency [2] | Potency [3] | Potency [4] | Potency [5] | Potency [6]

O=C1Nc2ccccc2C(O)(c2ccccc2)C1O (stereo not given)
inactive: Potency [1] | Potency [2] | Potency [3] | Potency [4] | Potency [5] | Potency [6]

C[C@H](NC(c1cccc(C[P+](=O)O)c1)[C@H](C)O)c1ccc(Cl)c(Cl)c1 (stereo not given in full)
inactive: Potency [1] | Potency [2] | Potency [3] | Potency [4] | Potency [5] | Potency [6]

C=C1C(=O)O[C@H]2[C@H]1CC/C(C)=C/CC[C@@]1(C)O[C@@H]21
inactive: Potency [1] | Potency [2] | Potency [3] | Potency [4] | Potency [5] | Potency [6]

C[C@@H]1CN(Cc2ccccc2)C[C@H]1c1nc2c(cnn2C2CCOCC2)c(=O)[nH]1
inactive: Potency [1] | Potency [2] | Potency [3] | Potency [4] | Potency [5] | Potency [6]

C[C@@H]1CC[C@]2(C(=O)O[C@@H]3O[C@H](CO)[C@@H](O)[C@H](O)[C@H]3O)CC[C@]3(C)C(=CCC4[C@@]5(C)C[C@@H](O)[C@H](O)[C@@](C)(C(=O)O[C@H]6[C@H](O)C[C@@]7(C)C(CC[C@]8(C)C7CC=C7[C@H]9[C@](C(=O)O[C@@H]%10O[C@H](CO)[C@@H](O)[C@H](O)[C@H]%10O)(CC[C@@H](C)[C@@]9(C)O)CC[C@]78C)[C@@]6(CO)C(=O)O)C5CC[C@]43C)[C@@H]2[C@]1(C)O (stereo not given in full)
inactive: activity change, negative = cytotoxicity [1] -2.9% [at 6.55 µM] | activity change, negative = cytotoxicity [2] -0.495% [at 6.55 µM] | activity change, negative = cytotoxicity [3] 8.04% [at 6.55 µM] | activity change, negative = cytotoxicity [4] 17.7% [at 6.55 µM] | activity change, negative = cytotoxicity [5] 0.548% [at 6.55 µM] | activity change, negative = cytotoxicity [6] 3.01% [at 6.55 µM]
